TDP1 cell noCPT: qHTS for Inhibitors of human tyrosyl-DNA phosphodiesterase 1 (TDP1): qHTS in cells in absence of CPT; Potency, µM (highest dose often 46.2 µM), usual class: inhibitors; 15% of 420,000 active; DT40 Tdp1-/- hTDP1 cells, no CPT, ATP luminescence, 48 h; also: nearly all actives have a fitted effect of over 55% in size
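Chicken DT40 Tdp1-/- cells complemented with human TDP1, screened without camptothecin (DMSO vehicle only), 400 cells/well. Compounds pin-transferred, cells incubated at 37 °C for at least 48 hr. Growth read as ATP-dependent luminescence (CellTiter-Glo, 30 min at RT).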
DT40 TDP1 CPT: growth inhibition of DT40 Tdp1-/-;hTDP1 cells with camptothecin (screen for TDP1 inhibitors); 12% of 420,000 active; Potency, µM (top dose mostly 46.2 µM), hits mostly inhibitors; chicken DT40 Tdp1-/-;hTDP1 cells + 20 nM CPT, ATP luminescence, 48 h; also: nearly all actives have a fitted effect of over 55% in size
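Chicken DT40 Tdp1-/- cells complemented with human TDP1, 400 cells/well, exposed to compounds plus 20 nM camptothecin for at least 48 h at 37 C; viability read as ATP content by CellTiter-Glo luminescence.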
HepG2 viability: HepG2 cytotoxicity, counter-screen for TGF-b inhibitors; AID 588856; 0.76% of 410,000 active; Potency, µM (highest dose often 46.1 µM), usual class: cytotoxic; HepG2 CAGA-GFP viability, ATP luminescence, 18 h
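CellTiter-Glo luminescence gave cytotoxicity after 18 hours at 37 degrees C. The cells were HepG2 CAGA-GFP in 1% FBS DMEM, stimulated with 500 pg/mL TGF-beta after compound addition. %Activity was normalised to no-cell wells (complete cell-killing) and DMSO (no toxicity), and curves were fitted and classified.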
TDP1 block: inhibitors of human tyrosyl-DNA phosphodiesterase TDP1. recombinant TDP1, AlphaScreen DNA substrate cleavage. 0.28% of 350,000 active. Potency, µM (doses to about 130 µM), actives largely listed as inhibitors; also: nearly all actives have a fitted effect of over 40% in size
Target sequence (Q9NUW8 whole entry, looked up): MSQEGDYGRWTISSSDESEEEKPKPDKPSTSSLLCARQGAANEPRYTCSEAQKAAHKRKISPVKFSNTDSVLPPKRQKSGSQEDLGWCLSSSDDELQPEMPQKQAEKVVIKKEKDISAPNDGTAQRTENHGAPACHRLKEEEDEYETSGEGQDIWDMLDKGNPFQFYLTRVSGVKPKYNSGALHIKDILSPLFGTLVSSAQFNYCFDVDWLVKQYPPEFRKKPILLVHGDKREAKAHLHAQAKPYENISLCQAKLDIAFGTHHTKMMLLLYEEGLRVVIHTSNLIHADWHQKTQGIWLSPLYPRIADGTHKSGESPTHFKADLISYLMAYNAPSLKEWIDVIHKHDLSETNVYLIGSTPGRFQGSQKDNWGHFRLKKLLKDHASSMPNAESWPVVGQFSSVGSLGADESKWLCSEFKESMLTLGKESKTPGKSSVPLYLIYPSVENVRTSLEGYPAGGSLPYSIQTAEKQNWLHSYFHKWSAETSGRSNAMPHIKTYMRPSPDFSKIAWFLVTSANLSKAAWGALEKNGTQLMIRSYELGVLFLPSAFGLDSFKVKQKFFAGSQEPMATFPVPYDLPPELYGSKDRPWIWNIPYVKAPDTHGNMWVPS
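Enzyme-compound mixtures sat 15 min at room temperature, followed by a 5 min reaction with 15 nM final substrate and 10 min with AlphaScreen beads. Recombinant human Tdp1 was used at 1 nM final.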
TGFb SMAD3 inh: inhibitors of TGF-b signaling; 1.2% of 410,000 active; Potency, µM (doses to about 46.1 µM), actives largely listed as inhibitors; HepG2 CAGA-GFP TGF-b/SMAD3 reporter, GFP fluorescence, 18 h; TGF-beta stimulated, 500 pg/mL final; also: nearly all actives have a fitted effect of over 65% in size
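Using HEPG2 CAGA-GFP reporter cells at 1000 cells/well, we pinned test compounds, stimulated with recombinant TGF-beta (500 pg/mL final) and measured total well GFP after 18 h.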
IL1B secr inh: blocks inflammasome-driven IL-1 beta release; THP-1 LPS/ATP IL-1B secretion, AlphaLISA, 16 h; stronger effect = lower value; activity change, % at 57.5 µM; 4.7% of 360,000 active; in the data active = activity change below about -50%; inconclusive = mostly about -30% to -49%
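THP-1 cells pretreated 1 hr with compounds (up to 57.5 uM final), then stimulated with LPS (250 ng/mL final) plus ATP (1.25 mM final); secreted IL-1B measured by AlphaLISA after 16 hr, decreased signal indicating inhibition.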
Of the large screens only hits and unclear results are named; the others gave an inactive call. Compounds with a hit are over-represented: about 18% of the library has one in this group of screens. Unless noted, calls follow the shape of the dose curve; as a rule, active = well fitted curve in the direction sought with a large enough effect; inconclusive = small, poorly fitted or top-dose-only effect, or another doubt; inactive = no such curve, though single readings can be large; an effect the other way counts as inactive or inconclusive.

CCn1nc2cc(C(=O)NCc3cc(C(F)(F)F)cc(C(F)(F)F)c3)ccc2c1OC	IL1B secr inh -57
C#CCN(C[C@@H]1[C@@H](OC(=O)NCc2ccccc2)[C@@H](OC(=O)NCc2ccccc2)Cn2c(=O)n(CCCCCC)c(=O)n21)S(=O)(=O)c1ccc(C)cc1	TDP1 cell noCPT inconclusive, DT40 TDP1 CPT inconclusive (no result: TDP1 block)
O=C(COC(=O)Cc1ccccc1F)Nc1ccc(SC(F)F)cc1	none
Cc1ccc2ccc3cc(C(=O)Nc4ccc(C)c(F)c4)nc3c2[nH]1	TDP1 cell noCPT 16.4µM, DT40 TDP1 CPT inconclusive, TGFb SMAD3 inh inconclusive (no result: IL1B secr inh)
O=C(CSc1oc(-c2ccc(F)cc2)nc1S(=O)(=O)c1ccccc1)c1ccc(Cl)cc1	TDP1 cell noCPT 9.2µM, DT40 TDP1 CPT 10µM (no result: IL1B secr inh)
O=C(COc1ccccc1)Nc1cc(S(=O)(=O)N2CCOCC2)ccc1N1CCCC1	none
O=C1COc2ccc(-c3csc(NCC4CCCO4)n3)cc2N1 (configuration not stated)	DT40 TDP1 CPT inconclusive
O=C(N/N=C/c1ccco1)c1cc(-c2ccccc2)nc2ccccc12	TDP1 cell noCPT 4.1µM, DT40 TDP1 CPT inconclusive
CN(Cc1ccccc1)C(=O)c1cccc(NC(=O)C2CCCN(C(=O)OC(C)(C)C)C2)c1 (configuration not stated)	TDP1 cell noCPT 16.4µM, DT40 TDP1 CPT 18.4µM
COc1ccc(CCNC(=O)c2cccc(-n3c(C)nc4cccnc43)c2)cc1OC	TDP1 cell noCPT inconclusive (no result: IL1B secr inh)
O=C(Cn1c(COc2ccccc2)nc2ccccc21)Nc1cc(Cl)cc(Cl)c1	TDP1 cell noCPT inconclusive, DT40 TDP1 CPT 18µM
c1ccc(-c2nnc(CN3CCCc4ccccc43)o2)cc1	TDP1 cell noCPT 23µM, DT40 TDP1 CPT inconclusive
CCCCN(C(=O)CCC(=O)Nc1cc(C)on1)C(C(=O)NC1CCCC1)c1cccc(OC)c1 (configuration not stated)	TDP1 cell noCPT inconclusive, DT40 TDP1 CPT 8.2µM
COc1ccc(OC)c(-c2csc(N(Cc3ccco3)C(=O)c3ccco3)n2)c1	TDP1 cell noCPT 21µM, DT40 TDP1 CPT inconclusive
CCCCCC1CC(=O)NC1(C(=O)OCC)C(=O)OCC (configuration not stated)	IL1B secr inh -64.0 (no result: TDP1 block)
CC(C)(CNC(=O)CO/N=C1/C=C2CCC3C(C(O)C[C@@]4(C)C3CC[C@]4(O)C(=O)CO)[C@@]2(C)CC1)C(O)C(=O)O (some centres not stated)	IL1B secr inh inconclusive (no result: TDP1 block)
COc1ccccc1C1CC(=O)Oc2ccc(C(C)(C)C)cc21 (configuration not stated)	none
Cc1ccc2c(=O)c(C(=O)c3ccccc3)cn(CC(=O)Nc3ccccc3)c2n1	none (no result: IL1B secr inh)
COc1ncc2nc(-c3ccc(F)cc3)c(=O)n(C)c2n1	none (no result: HepG2 viability, TDP1 block, TGFb SMAD3 inh, IL1B secr inh)
Cc1cc(C)nc(N2CCC(CNC(=O)CCc3ccccc3)CC2)n1	TDP1 cell noCPT 21µM, DT40 TDP1 CPT inconclusive
COc1ccccc1CNC(=O)c1cc2cc3ccc(Cl)cc3nc2o1	TGFb SMAD3 inh inconclusive (no result: IL1B secr inh)
CCOc1ccccc1NC(=O)c1sc2nc(-c3ccc(OC)cc3)ccc2c1N	TDP1 cell noCPT 13µM, DT40 TDP1 CPT 21µM (no result: TDP1 block, IL1B secr inh)
COc1cccc(CCNC(=O)c2cc(COc3cccc(OC)c3)on2)c1	TDP1 cell noCPT 16.4µM, DT40 TDP1 CPT inconclusive (no result: TDP1 block)
Cc1ccc(-c2cc(C(=O)NN=C3CCCC3)c3ccccc3n2)cc1	none
